An excerpt weighted towards active compounds, which were near 12% of everything screened.
L3MBTL1 inh: blocks human L3MBTL1 | actives 0.66% (n = 230,000) | Q9Y468 | AlphaScreen L3MBTL1–H3K9me1 peptide binding | AID 485360 | Potency, µM (highest dose often 57.1 µM), without a hit: at the top dose activity, negative = inhibition, most hits filed as inhibitors; note: % is set by controls: 0 for no effect and ±100 for the full control effect; nearly all actives have a fitted effect of over 60% in size
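AlphaScreen assay: L3MBTL1 (50 nM final) was preincubated 30 min at room temperature with biotinylated H3(1-15)K9me1 peptide (75 nM final), then 30 min with library compounds; streptavidin donor and nickel chelate acceptor beads (10 ug/mL final) added, 30 min dark.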
JMJD2A Tudor: JMJD2A Tudor domain (human) inhibition. AlphaScreen JMJD2A-Tudor / H3K4me3 peptide binding. O75164. Potency, µM (series often up to 114 µM), inactives show at the highest dose activity change, negative = inhibition, most hits filed as inhibitors. actives 4.4% (n = 390,000); note: % is set by controls: 0 for no effect and ±100 for the full control effect; nearly all actives have a fitted effect of over 50% in size
HP1b binding inh: inhibitors of HP1-beta chromodomain binding to methylated histone tails | Potency, µM (doses to about 114 µM), for the others: at the top dose activity change, negative = inhibition, most hits filed as inhibitors | AlphaScreen HP1-beta / biotin-H3K9me3 peptide binding | AID 540317 | P83916 | actives 0.56% (n = 390,000); note: nearly all actives have a fitted effect of over 70% in size
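Compound inhibition of the preformed complex between 50 nM HP1-beta and 50 nM biotinylated H3K9me3 peptide was read by AlphaScreen. Buffer was PBS pH 7.4 with 0.01% Tween-20. Incubations ran 30 min at room temperature, with 10 ug/mL donor/acceptor beads.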
BAZ2B inh: inhibitors of human BAZ2B bromodomain; AlphaScreen BAZ2B-H3K14Ac peptide displacement; Potency, µM (titrated, usually from 114 µM), inactives show at the top dose activity change, negative = inhibition, hits mostly inhibitors; actives 4.4% (n = 360,000); note: % is set by controls: 0 for no effect and ±100 for the full control effect; nearly all actives have a fitted effect of over 60% in size
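In this displacement format the biotinylated H3(5-23) peptide acetylated at Lys14 serves as ligand at 50 nM, with BAZ2B at 50 nM in PBS pH 7.4 containing 0.01% Tween-20. Donor and acceptor beads are 10 ug/mL final.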
G9a block: inhibitors of human histone lysine methyltransferase G9a; Q96KQ7; G9a H3K9 monomethylation, AlphaScreen, 2 h; Potency, µM (titrated, usually from 102 µM), without a hit: at the top dose activity, negative = inhibition, actives largely listed as inhibitors; actives 8.8% (n = 350,000); AID 504332; note: % is set by controls: 0 for no effect and ±100 for the full control effect; nearly all actives have a fitted effect of over 75% in size
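Enzyme 20 nM + cpd, 15 min RT; add b-H3K9 pep 500 nM / SAM 20 uM; 2 h RT; anti-H3K9me1 Ab 0.5 ug/mL + SA donor / anti-rabbit acceptor beads 20 ug/mL each, 10 min; AlphaScreen read.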
Sfp PPTase inh: Sfp phosphopantetheinyl transferase inhibition. Potency, µM, without a hit: largest response in the series, negative = inhibition, hits mostly inhibitors. Q9F4F7. actives 3.5% (n = 310,000). Biochemical Sfp PPTase activity, qHTS;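 note: the enzyme is Sfp with the accession as filed and its product quenches rhodamine fluorescence; 0% = enzyme reaction without inhibitor and -100% = no enzyme wells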
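Compounds were incubated with enzyme (final 15 nM) for 15 min at room temperature before substrate addition started the reaction. Fluorescence at 525 nm excitation, 598 nm emission was recorded immediately and after 30 minutes.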
* hit, by the source's call; ? = inconclusive; nt = not tested or not shown; [ ] = another dose, or the depositor's remark. Calls come from the whole dose curve; as a rule, active = well fitted curve in the direction sought with a large enough effect; inconclusive = small, poorly fitted or top-dose-only effect, or another doubt; inactive = no such curve, though single readings can be large; an effect the other way counts as inactive or inconclusive. Potency is the fitted concentration of half-maximal effect.

SMILES	L3MBTL1 inh	JMJD2A Tudor	HP1b binding inh	BAZ2B inh	G9a block	Sfp PPTase inh
O=C(Cn1c(=S)[nH]c2ccccc21)c1ccccc1	-3.4%	?	41.8%	-1.4%	3.55µM*	-17.8%
O=C(CCSc1nc2ccccc2o1)N1CCOCC1	-5.9%	-9.1%	39.6%	-7.8%	14.1µM*	-5.1%
CCc1c(C)sc2nc3c(C(=O)N4CCOCC4)cc(C(=O)c4cc(F)ccc4O)cn3c(=O)c12	?	?	-0.5%	nt	?	?
O=C(Cc1ccc(F)cc1)N/N=C/c1ccccn1	26.9%	4.7%	36.6%	?	3.98µM*	56.2µM*
COc1ccccc1Cn1c(CNS(=O)(=O)c2ccc3c(c2)CCCC3)nc2cccnc21	nt	-23.9%	9.9%[57 µM]	-9.0%	10.8%[59 µM]	nt
CCc1cccc2sc(N3CCN(C(=O)c4ccc([N+](=O)[O-])o4)CC3)nc12	-19.7%	22.4µM*	?	?	31.6µM*	nt
N/C(=N\OC(=O)c1ccc(Cl)cc1Cl)c1ccccn1	10.8%	-17.5%	18.4%	0.8%	89.1µM*	6.2%
CCC1CCc2sc(C(=O)N(C)CC(=O)Nc3ccc(N4CCOCC4)cc3)cc2C1 (configuration not stated)	-8.8%	-31.1%	3.5%	-3.6%	44.7µM*	nt
CCCn1c(SCC(=O)N2CC(=O)Nc3ccccc32)nc2ccccc21	1.2%	-19.9%	9.5%	8.5%	31.6µM*	?
CC1(C)C(=O)CC[C@@]2(C)C1CC(O)[C@@]1(C)C3=CC(=O)OC(c4ccoc4)[C@]3(C)CCC21 (some centres not stated)	nt	nt	nt	nt	-6.3%[2.33 µM]	0.6%
COc1ccc(CN2CCC(C(=O)N3CCN(c4ccccc4F)CC3)CC2)cc1OC	-18.6%	0.891µM*	?	56.2µM*	?	-2.0%
COCCNC(=O)c1cc(S(=O)(=O)N2CCCCC2)ccc1N1CCOCC1	5.1%	-4.1%	24.4%	?	-43.5%	nt
COc1ccc(S(=O)(=O)N2CCC3(CC2)CC(=O)c2ccccc2O3)cc1OC	?	-6.1%	14.7%	7.2%	-2.2%	nt
Cc1cccc(NC2=NCC(=O)N2Cc2cccs2)c1	5.2%	-1.4%	14.5%	?	70.8µM*	8.9%
CCOc1ccc(S(=O)(=O)N(CC)CC)cc1NS(=O)(=O)c1ccc(F)c(F)c1F	8.8%	50.1µM*	9.3%	7.8%	-7.5%[59 µM]	14.7%
CCOC(=O)c1ccccc1NC(=O)c1ccc2nc[nH]c2c1	nt	-23.1%	22.7%	-5.5%	3.2%	-2.6%
COc1ccccc1NC(=O)COC(=O)c1ccc2c(c1)OCCO2	2.3%	-15.3%	17.4%	-3.3%	0.0%[12.7 µM]	nt
CCOC(=O)c1c(NC(=O)c2ccco2)n(C2CCCCC2)c2nc3ccccc3nc12	10.3%	-14.5%	54.3%	13.3%	50.1µM*	-17.4%
O=C(c1ccccc1-n1cccn1)N1CCc2c([nH]c3ccccc23)C1c1ccccn1 (configuration not stated)	-14.5%	?	-23.2%	?	?	9.5%
COc1ccc(OC)c(C2C(C(=O)c3sc(C)nc3C)=C(O)C(=O)N2CCN2CCOCC2)c1 (configuration not stated)	0.6%	-10.4%	39.1%	1.9%	44.7µM*	-0.8%
O=C(C[C@H]1C[C@H](C(=O)N2CCCCC2)[C@@]2(CCc3ccccc3)c3[nH]c4cc(-c5ccco5)ccc4c3CCN2C1=O)NCCN1CCOCC1	-16.1%	39.8µM*	20µM*	nt	nt	nt
COc1ccc(N2CC(C(=O)Nc3nnc(SCC(=O)NC(C)(C)C)s3)CC2=O)cc1 (configuration not stated)	-5.9%	-0.3%	21.6%	-3.2%	?	5.1%
CC(C)Sc1nc2[nH]ncc2c(=O)[nH]1	-1.6%	-2.0%	32.2%	-28.9%	35.5µM*	50.1µM*
CCn1c(NC(C)=O)nc2ccccc21	-0.4%	39.8µM*	9.3%	-19.6%	10µM*	6.3%
COc1cc(CNCc2c(C(=O)O)c(C)n(Cc3cccc(Cl)c3)c2C)cc(OC)c1OC	nt	-16.8%	8.3%	5.1%	-1.6%[59 µM]	nt
CCc1nnc(NS(=O)(=O)c2ccc(NC(=O)Nc3ccc(OC)cc3)cc2)s1	7.0%	-13.6%	16.3%	-8.7%	nt	11.5%
O=C(CCCn1c(=S)[nH]c2ccc(Br)cc2c1=O)NCC1CCCO1 (configuration not stated)	-6.0%	-21.8%	56.6%	-32.5%	39.8µM*	11.6%

Screening results: PubChem BioAssay, National Center for Advancing Translational Sciences (NCATS)
